Laboratory results published in PubChem BioAssay AID504848 (National Center for Advancing Translational Sciences (NCATS), 2011).
The campaign covered roughly 2,300 compounds. About 1,400 (61%) were called active. Inconclusive results (about 29%) are left out. The set was probably picked from earlier hits. This is one part of the list. A number with no mark means an inactive call. Calls follow the shape of the dose curve; as a rule, active = well fitted inhibition curve with a large enough effect; inconclusive = small, poorly fitted or top-dose-only effect, or effect the other way; inactive = no such curve, though single readings can be large or run the other way.

Test: Confirmation screen for delayed death inhibitors of the malarial parasite plastid, 96 hour incubation; also: nearly all actives have a fitted effect of over 60% in size
Settings: P. falciparum luciferase growth in erythrocytes; series mostly up to 28.7 µM; activity change, negative = inhibition: at the top concentration
In short: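 Two-generation (96 h, 37 C) exposure of P. falciparum carrying an integrated firefly luciferase reporter in erythrocytes, 0.1% parasitemia and 2% hematocrit final, Albumax-supplemented RPMI. Luminescence decrease measures growth inhibition.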
% is scaled to controls: 0 for no effect and ±100 for the full control effect; potency is read from the fitted curve at half-maximal effect.

| Compound | Potency | activity change, negative = inhibition |
| --- | --- | --- |
| CCc1nn(CCCC(=O)NCc2ccccc2C)c(=O)c2cc3occc3n12 | 7.08 µM (active) |  |
| CN(Cc1c(C(=O)N/N=C/c2cccc(O)c2)nnn1-c1nonc1N)c1ccccc1 |  | -21.5% |
| CCOC(=O)C1=C(C)N=c2s/c(=C\c3ccc(OCC(=O)O)cc3)c(=O)n2C1c1ccc(OC(C)C)cc1 (stereo not given) | 2.51 µM (active) |  |
| COc1ccc(C(=S)N2CCN(c3ccccc3C)CC2)cc1 | 12.6 µM (active) |  |
| O=C(NC(Cc1c[nH]c2ccccc12)C(=O)Nc1ccc(F)cc1)c1cccs1 (stereo not given) | 10 µM (active) |  |
| CN(CC(=O)Nc1ccc(F)c(Cl)c1)S(=O)(=O)c1ccc2c(c1)n(C)c(=O)c(=O)n2C | 10 µM (active) |  |
| Clc1ccc2nnnc(-c3ccccc3)c2c1 | 3.55 µM (active) |  |
| CN(C(=O)COc1coc(CN2CCN(c3ccccc3)CC2)cc1=O)c1ccccc1 | 10 µM (active) |  |
| Cc1ccc(-c2nn(-c3ccccc3)cc2CC(=S)N2CCOCC2)cc1 | 12.6 µM (active) |  |
| COc1cc2cc(CN(CCc3ccccc3C)C(=S)NCCCN3CCOCC3)c(=O)[nH]c2cc1OC | 4.47 µM (active) |  |
| O=C(COc1ccccc1)Nc1nnc(-c2ccc(F)cc2)o1 |  | 6.86% |
| O=C(Nc1ccc(N2CCN(C(=O)c3ccco3)CC2)cc1)c1ccc(F)cc1 | 3.98 µM (active) |  |
| CCc1ccc(OCCNC(=O)c2ccco2)cc1 | 12.6 µM (active) |  |
| COc1ccc(CN(C(=O)/C=C/C(=O)c2ccc(OC)cc2O)C(C(=O)NC2CCCCC2)c2ccncc2)cc1 (stereo not given) | 6.31 µM (active) |  |
| O=C(CCl)c1ccc2c(c1)CCN2C(=O)C1CCCCC1 | 11.2 µM (active) |  |
| Cn1c(SCC(=O)N2CCCCCC2)nc2c(c1=O)SCC2 | 8.91 µM (active) |  |
| CCOC(=O)N1CCN(C(=O)c2ccc3c(c2)N(Cc2cc(C)ccc2C)C(=O)c2ccccc2S3=O)CC1 (stereo not given) | 3.98 µM (active) |  |
| COc1ccccc1N1CCN(C(=O)c2ccc3[nH]c4c(c3c2)CCCC4)CC1 | 11.2 µM (active) |  |
| COc1ccc(C(=O)/C=C/C(=O)N(CC(=O)NC2CCCCC2)CC2CCCO2)c(O)c1 (stereo not given) | 12.6 µM (active) |  |
| Cc1ccc(C(=O)OCc2nnc(-c3ccc(Br)cc3)o2)cc1 |  | -5.53% |
| Cc1ccc(Nc2nc(=O)c3cccnc3s2)c(Br)c1 |  | -10.6% |
| C=CCNC(=O)c1oc2ccc(S(=O)(=O)N3CCCCC3)cc2c1C | 11.2 µM (active) |  |
| CC(C)C(=O)NC(=S)Nc1ccc(S(=O)(=O)NC2CCCCC2)cc1 |  | -50.8% |

| Compound | Potency | activity change, negative = inhibition |
| --- | --- | --- |
| CCc1nc(SCC(=O)Nc2ccc(N(C)C)cc2)n[nH]1 | 2.82 µM (active) |  |
| O=C(NNc1c2ccccc2nc2ccccc12)C(O)c1ccccc1 (stereo not given) | 10 µM (active) |  |
| COc1cc2cc(CN(Cc3cccs3)C(=S)Nc3ccc(C)cc3)c(=O)[nH]c2cc1OC | 10 µM (active) |  |
| Cc1ccc(-n2c(Cl)c(Cl)nc(Cl)c2=O)cc1 | 11.2 µM (active) |  |
| O=C1NC(=Nc2ccccc2)S/C1=C\c1ccccc1 | 11.2 µM (active) |  |
| COc1ccccc1N(Cc1ccccc1)S(=O)(=O)c1cccc(C(=O)Nc2ccccn2)c1 | 7.08 µM (active) |  |
| CCc1ccc(/C=N/n2c(C)cc(C)c(C#N)c2=O)cc1 | 6.31 µM (active) |  |
| COc1cccc(CNc2cc(C)ccn2)c1O | 7.94 µM (active) |  |
| COc1ccccc1NC(=S)NCc1cccs1 |  | -10.1% |
| O=C(Nc1cc(Cl)ccc1N1CCCC1)C1=NN(c2ccccc2)C(=O)CC1 | 12.6 µM (active) |  |
| Cc1c(CCO)sc[n+]1CC(=O)OCCC12CC3CC(CC(C3)C1)C2 | 3.16 µM (active) |  |
| O=C(COc1ccc(Cl)cc1)NCc1nnc2c3ccccc3c(-c3ccccc3)nn12 | 12.6 µM (active) |  |
| COCCN1CCCC(CNCc2cn(C)nc2-c2ccc(Oc3ccccc3)cc2)C1 (stereo not given) | 7.08 µM (active) |  |
| CCN1C(=O)c2ccccc2Sc2ccc(C(=O)NCCCN3CCCCC3)cc21 | 10 µM (active) |  |
| O=C(/C=C/c1ccc(Cl)c(Cl)c1)NCCCn1ccnc1 | 12.6 µM (active) |  |
| COc1ccc2[nH]c3c(NCCC4=CCCCC4)ncnc3c2c1 | 5.62 µM (active) |  |
| C=CCSC(=C(C#N)C#N)c1cc2c([nH]1)CCCC2 | 4.47 µM (active) |  |
| CCOc1cc(/C=C/C(=O)Nc2ccc(C(=O)NCCN(CC)CC)cc2)ccc1OCC(C)C | 2 µM (active) |  |
| CC(Oc1cccc(Cl)c1)C(=O)Nc1cc(S(=O)(=O)N2CCOCC2)ccc1N1CCCCC1 (stereo not given) | 3.98 µM (active) |  |
| COCCN(C(=S)Nc1ccc(OC)c(Cl)c1)C1CCN(C(C)C)CC1 | 11.2 µM (active) |  |
| COc1ccc(Nc2nnc(-c3ccccc3)c3ccccc23)cc1C(=O)N1CCCCC1 | 2.82 µM (active) |  |
| CCCCNC(=O)c1onc(CSc2cccc3ccccc23)c1C(=O)O |  | 9.71% |
| Cc1ccc(Cl)cc1N1CCN(Cc2nc3c(c(=O)[nH]c(=O)n3C)n2CCc2ccccc2)CC1 | 3.98 µM (active) |  |

| Compound | Potency | activity change, negative = inhibition |
| --- | --- | --- |
| Cn1c(Cc2cccc3ccccc23)nnc1SCc1ccc([N+](=O)[O-])cc1 | 12.6 µM (active) |  |
| O=S(=O)(c1ccc(OCc2ccc(Br)cc2)cc1)N1CCOCC1 | 8.91 µM (active) |  |
| COC(=O)c1ccc(C2N=C(c3cccs3)CC(c3ccccc3O)N2)cc1 (stereo not given) | 5.62 µM (active) |  |
| Cc1nc(SC(C)C(=O)NCC2CCCO2)c2cc(-c3ccccc3)sc2n1 (stereo not given) | 11.2 µM (active) |  |
| CC(C)N(C(C)C)S(=O)(=O)c1ccc(N2CCc3ccccc3C2)nc1 | 12.6 µM (active) |  |
| CN(CCNC(=O)C1CCC(=O)N(Cc2cccc(F)c2)C1)CCc1ccccc1 (stereo not given) | 7.08 µM (active) |  |
| Cc1c(Cl)ccc2c(C(=O)O)cc(-c3ccccc3)nc12 |  | 8.29% |
| COc1ccc(Nc2nnc(-c3ccc(C)cc3)c3ccccc23)cc1C(=O)N1CCCCC1 | 0.251 µM (active) |  |
| COc1cccc(/C=N/N2CCN(C3c4ccccc4-c4ccccc43)CC2)c1O | 14.1 µM (active) |  |
| CCOC(=O)Nc1ccc2c(CNC(C)c3ccccc3OC)cc(=O)oc2c1 (stereo not given) | 12.6 µM (active) |  |
| CC(C)C[C@H](NC(=O)c1[nH]cnc1C(=O)N[C@@H](C)C(=O)OC(C)(C)C)C(=O)OC(C)(C)C | 10 µM (active) |  |
| CCn1c(=O)cc(C(=O)OC)sc1=Nc1ccc(F)c(F)c1 |  | -11.1% |
| Cc1ccc(S(=O)(=O)Nc2cccc3cccnc23)cc1 | 5.62 µM (active) |  |
| CC1=Nc2cc(C(=O)N3CCCC3)ccc2Sc2c(C)ccc(C)c21 | 3.16 µM (active) |  |
| Cc1cccc2cc3c(nc12)SC(=NCC1CCCO1)N(Cc1ccco1)C3 (stereo not given) | 2 µM (active) |  |
| CCN(CC)CCn1c(SCC(=O)NCc2ccccc2)nc2c(sc3ccccc32)c1=O | 5.01 µM (active) |  |
| Cc1ccc(-c2cc(=O)c3ccc(F)cc3[nH]2)cc1 | 3.98 µM (active) |  |
| CCCCCCn1c(=O)[nH]c2nc3cc(N)ccc3nc2c1=O | 14.1 µM (active) |  |
| O=C(c1ccc(Cl)cc1)C(CN1CCCCC1)c1ccccc1 (stereo not given) | 12.6 µM (active) |  |
| Cc1cc(C)cc(NC(=O)c2cc(S(=O)(=O)NCc3ccco3)ccc2F)c1 |  | -53.2% |
| COc1cc2c(cc1OC)CN(C(=O)c1cc(C3CC3)nn1-c1ccccc1)CC2 | 12.6 µM (active) |  |
| Nc1nnnn1/N=C/C(Br)=C/c1ccccc1 | 12.6 µM (active) |  |
| CCOC(=O)C[n+]1c(C)ccc2c1CCC2 | 12.6 µM (active) |  |

| Compound | Potency | activity change, negative = inhibition |
| --- | --- | --- |
| CC(C)NC(=O)NC(=O)COC(=O)c1ccccc1Oc1ccccc1 |  | -19.1% |
| O=C(NCc1cccnc1)/C(=C\c1ccc(-c2cccc(Cl)c2)o1)S(=O)(=O)c1ccccc1 | 7.94 µM (active) |  |
| C=CCn1cccc(/C=C/C(=O)c2ccc(C(C)(C)C)cc2)c1=S | 0.794 µM (active) |  |
| COc1ccc(CCC(C)N2CCC(Oc3ccc(C(=O)N4CCCC4)cc3)CC2)cc1 (stereo not given) | 10 µM (active) |  |
| O=C(CCl)Nc1cccc(Oc2cnccn2)c1 | 3.55 µM (active) |  |
| CCCOc1cc(NCc2ccccc2)c2ncn(C(C)C)c2c1 | 2.82 µM (active) |  |
| Clc1cccc(OCCCCCN2CCOCC2)c1 |  | -30% |
| O=C(O)c1ccccc1Nc1ccc([N+](=O)[O-])cc1 |  | 15.4% |
| C/C(CC(=O)NC1CCCCC1)=N\NC(=O)COc1ccc(C)cc1Br | 15.8 µM (active) |  |
| Oc1cccc2ccc(/C=C/c3ccccc3Br)nc12 | 2.24 µM (active) |  |
| CCc1cc(SC#N)ccc1N | 8.91 µM (active) |  |
| COc1cccc(NC(=O)c2ccc3c(c2)C(=O)N(CC2CCCO2)C3=O)c1 (stereo not given) |  | -15.2% |
| CCc1ccc(NC(=O)CN(c2cc(C)cc(C)c2)S(=O)(=O)c2c(C)[nH]c(=O)[nH]c2=O)cc1 | 12.6 µM (active) |  |
| CCOC(=O)C1CCN(c2cc3c(cc2NC(=O)c2ccccc2Cl)n(C)c(=O)n3C)CC1 | 7.94 µM (active) |  |
| CCOC(=O)CC(Nc1nc(N2CCOCC2)nc(N2CCOCC2)n1)c1ccccc1Cl (stereo not given) | 3.98 µM (active) |  |
| O=C(Nc1nnc(Cc2ccc(F)cc2)s1)Nc1ccccc1F | 12.6 µM (active) |  |
| COc1ccc(C2(c3ccc(OC)cc3)NC(=O)N(CC(=O)Nc3ccc(C(N)=O)cc3)C2=O)cc1 | 3.98 µM (active) |  |
| Cc1ccc(CNC(=O)COc2ccccc2-c2ccccc2)cc1 | 11.2 µM (active) |  |
| O=C(Nc1ccc(F)cc1F)c1ccc2c(c1)[nH]c(=O)n2Cc1ccc(F)cc1 | 14.1 µM (active) |  |
| Cc1nn(C(C)C(=O)NCCCc2ccccc2)c(=O)c2nn(-c3ccccc3)c(C)c12 (stereo not given) | 12.6 µM (active) |  |
| CC(=O)Nc1cccc(Oc2ncnc3scc(-c4ccc(C(C)C)cc4)c23)c1 | 6.31 µM (active) |  |
